F508del corr – CFTR F508del correction in bronchial cells. activity (quench increase), % at 7.58 µM. hit rate 0.36% among 350,000. CFBE cells, YFP halide quenching; stimulated with forskolin plus potentiator P3; % fluorescence drop versus neutral controls;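 active = mean added fluorescence quench of at least 8% versus neutral control, with both replicates also reaching 8%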;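 note: cells transiently co-express mutant CFTR-F508del with the halide-sensitive YFP; corrector assay measuring rescue of mutant channel to the surface after 24 h compound exposure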
PglD inh – inhibitors of Campylobacter jejuni PglD acetyltransferase; purified PglD enzyme, DTNB colorimetric CoA detection; inhibition, % at 12.5 µM; hit rate 0.098% among 360,000; AID 602405; in the data active = inhibition above about 16%, passing the limit was not always enough
ARNT-TACC3 inh – ARNT/TACC3 interaction disruption | hit rate 0.66% among 390,000 | inhibition, % at 9.99 µM | AlphaScreen His-ARNT PAS-B/GST-TACC3 binding, luminescence; TACC3 fragment carries E629A point mutation;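 active = mean inhibition of replicates at least 50% and at least half of replicates each reaching 50%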;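 note: 0% = complete ARNT plus TACC3 wells and 100% = ARNT alone without TACC3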
C2C12 statin – suppression of simvastatin myotoxicity. C2C12 myotubes + simvastatin, ATP luminescence, 48 h; scaled: DMSO 0, geranylgeraniol control 100. rescue of ATP level, % at 7.49 µM. hit rate 0.78% among 330,000. AID 602340;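 active = mean ATP rescue above about 67%, or every replicate alone reaching that limit, limit read from the data, passing the limit was not always enough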;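 note: myotubes were challenged with 10 µM simvastatin during compound exposure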
The depositor's hits bear a star; x = not tested or not shown; + = active, no number. In the library only some 1.4% were active in any assay of this set; here they are far more common.

SMILES	F508del corr	PglD inh	ARNT-TACC3 inh	C2C12 statin
COCCCNc1nnc(Cc2ccc(Cl)cc2)c(=O)[nH]1	10*	0	-4	-56
Cc1nn2c3ccccc3n(Cc3ccccc3)c2nc1=O	x	-1	1	118*
COc1ccc(-c2noc(-c3ccccc3C(=O)Nc3cccnc3)n2)cc1	x	-7	0	103*
CC(OC(=O)c1ccccc1NS(=O)(=O)c1cccc(N)c1)C(=O)N(C)Cc1ccccc1 (configuration not stated)	0	-2	-3	86*
CC(=O)Nc1cccc(-c2ccnc3c2CC(C)(C(=O)Nc2ccc4c(c2)OCO4)O3)c1 (configuration not stated)	10*	-4	x	-67
CCn1c(SCC(=O)c2ccc(OC)cc2)nnc1C(C)NC(=O)c1ccc(OC)cc1 (configuration not stated)	x	-1	x	76*
C[C@@H]1CN([C@@H](C)CO)C(=O)c2cc(NS(=O)(=O)c3ccc(Cl)cc3)ccc2O[C@@H]1CN(C)C(=O)Nc1ccccc1	-2	5	-4	9
COCCCn1cnc2c(c1=O)c1nc3ccccc3nc1n2-c1ccccc1	x	-2	x	127*
COc1ccc(NC(=O)Nc2ccc3c(c2)C(=O)N([C@H](C)CO)C[C@@H](C)[C@@H](CN(C)C(=O)NC2CCCCC2)O3)cc1	-2	1	-6	-34
COc1cc(OC)cc(-c2nnc(SCC(=O)N3CCCc4ccccc43)o2)c1	x	-12	-3	108*
O=C(NC(=S)NCCN1CCOCC1)c1ccc(Cl)cc1Cl	x	-6	3	89*
O=c1c2ccccc2ncn1Cc1nc2ccccc2s1	x	3	-9	114*
C=CCn1c(=O)[nH]c(=O)c2c(N)c(C(=O)c3ccc(OC)cc3)sc21	0	-1	0	135*
Nc1ccc2c3c(cccc13)C(=O)N(c1ccccc1)C2=O	33*	x	x	x
O=C1c2ccccc2C(=O)N1Cc1nc2ccccc2c(=O)n1CCCn1ccnc1	x	x	5	x
O=c1[nH][nH]cc1C=Nc1ccc(Cl)cc1Cl	x	x	-3	x
COc1cccc(C2c3cc4c(cc3OC(NNC(N)=O)C2C)OCO4)c1O (configuration not stated)	8.9*	x	5	x
C[C@H](CO)N1C[C@H](C)[C@@H](CN(C)C(=O)CCN(C)C)OCc2ccccc2-c2c(n(C)c3ccccc23)C1=O	7	0	5	x
C[C@H]1CN([C@@H](C)CO)C(=O)c2cc(NC(=O)Cc3cn(C)c4ccccc34)ccc2O[C@@H]1CN(C)C(=O)Nc1ccc(F)cc1	1	1	3	-8
CCOC(=O)[C@]12CCCC=C1N(Cc1cccc3ccccc13)C(=O)[C@H](CC(=O)NCc1cccc(C(F)(F)F)c1)C2	11*	x	x	x
CCOC(=O)N1CCN(C(=O)Cc2ccsc2)CC1	x	-4	5	110*
O=C(c1cccc(F)c1)N1CC2(C1)[C@@H](c1ccccc1)[C@@H](CO)N2C(=O)C1CCCC1	-1	x	x	x
Cn1c(SCC(=O)c2ccccc2)nnc1-c1ccc(O)cc1	x	6	2	3
C[C@H](CO)N1C[C@H](C)[C@@H](CN(C)C(=O)c2ccncc2)OCCCC[C@H](C)Oc2ccc(NC(=O)Cc3ccccc3)cc2C1=O	3	-1	+	-8
Cc1oc(-c2ccccc2F)nc1CN1CCC(C(=O)NCc2cccnc2)CC1	x	-2	0	-8
SMILES	F508del corr	PglD inh	ARNT-TACC3 inh	C2C12 statin
CN(C)C(=O)C[C@H]1C[C@@H]2c3cc(NC(=O)C4CCC4)ccc3O[C@@H]2[C@H](CO)O1	1	-2	-1	0
Cc1c(Cl)cccc1NC(=S)N(CCN(C)C)C(C)c1ccccn1 (configuration not stated)	1	0	54*	-7
Cc1nn(Cc2ccccc2)c(=O)c2nn(-c3ccc(Cl)cc3)c(C)c12	x	x	-3	x
Cc1ccc(C2/C(=C(/O)c3cnn(-c4ccccc4)c3C)C(=O)C(=O)N2CCN2CCOCC2)o1 (configuration not stated)	x	-2	-6	126*
O=C(c1ccc(F)cc1)N1CCC(N2CCCCCC2)CC1	x	5	-4	145*
O=C(Nc1ccccc1F)N1[C@@H]2CNc3ccccc3[C@@H]2[C@@H]1CO	-4	-1	-2	2
C[C@H](CO)N1C[C@H](C)[C@@H](CN(C)Cc2cncnc2)Oc2cc(C3=CCCC3)ccc2S1(=O)=O	-2	1	13	-11
C[C@@H]1CN([C@@H](C)CO)C(=O)Cc2cc(NC(=O)Nc3ccc(F)cc3)ccc2O[C@H]1CN(C)CC1CCCCC1	-3	1	32	0
C[C@H]1CN([C@@H](C)CO)C(=O)c2cccc(NC(=O)CCCCCC(=O)Nc3ccccc3N)c2O[C@H]1CN(C)Cc1ccc(C(F)(F)F)cc1	0	x	x	x
Fc1ccc(C(c2nnnn2C2CCCC2)N2CCN(Cc3ccccc3)CC2)cc1 (configuration not stated)	x	0	x	137*
CCS(=O)(=O)Nc1ccc2c(c1)C(=O)N(C)C[C@@H](OC)[C@H](C)CN(Cc1nccs1)[C@H](C)CO2	1	0	-8	18
CCCCOc1nc2ccccc2nc1C(C#N)C(=O)NC1CCCCC1 (configuration not stated)	x	-2	0	108*
Cc1ccccc1C(=O)N1CCN(c2ccc(NC(=O)c3ccc([N+](=O)[O-])o3)cc2)CC1	-3	1	x	167*
C#CCOCCOCCOCCNc1nc(N2CCN(C(=O)[C@H](CCCCN)n3cc([C@@H](N)CC(C)C)nn3)CC2)nc(N2CCN(C(=O)[C@H](Cc3cc4ccccc4[nH]3)n3cc([C@@H](N)Cc4ccc(O)cc4)nn3)CC2)n1	x	0	46*	5
O=C(CCCCCn1c(=O)[nH]c2ccsc2c1=O)NCc1ccc(F)cc1	x	-3	0	120*
CC(C)NC(=O)N1CC(=O)N2[C@@H](CO)[C@H](c3ccc(/C=C/c4ccccc4)cc3)[C@@H]2C1	0	x	x	x
COc1cc(OC)cc(C(=O)Nc2ccccc2C(=O)N2CCCC2)c1	x	2	-1	115*
CCCN1C(=S)SC(C)(C)C1/[N+]([O-])=C/c1cccnc1 (configuration not stated)	x	5	-7	-4
COC(=O)c1ccc(NC(=O)NCCCl)cc1	-1	-7	3	-8
O=C(O)C[C@H]1C=C[C@H](NC(=O)CCN2CCCCC2)[C@@H](CO)O1	2	x	x	x
C[C@@H]1CN([C@H](C)CO)C(=O)c2cccc(NS(=O)(=O)c3cn(C)cn3)c2O[C@H]1CN(C)Cc1ccc(C(F)(F)F)cc1	4	0	-2	-18
O=C(NC1CCCCC1)N1CC(=O)N2[C@H](CO)[C@@H](c3ccc(/C=C/c4ccccc4)cc3)[C@@H]2C1	0	x	x	x
CCOC(=O)N1CCN(C(=O)Cc2cccs2)CC1	x	x	5	x
Oc1ccccc1-c1nc(NCc2cccnc2)c2ccccc2n1	3	-6	0	x
C[C@@H]1CN([C@H](C)CO)S(=O)(=O)c2ccc(-c3cccnc3)cc2O[C@@H]1CN(C)C	-3	0	8	3
CC(C)c1ccc(NC(=O)CN2C(=O)NC3(CCCCCCC3)C2=O)cc1	9.5*	-4	-1	-4
C=CCn1c(CCCNC(=O)C(C)(C)C)nc2ccccc21	-3	2	-10	20

Screening data (PubChem)
